Each structure is given as a SMILES string. Among all 360,000 compounds or so, about 7,500 (2.1%) were called active. A call without a number means that no potency is given here. About 20% were inconclusive and are not listed. The sample holds actives, similar compounds and a random draw of the others, so the mix is not that of the screen. Calls follow the shape of the dose curve; as a rule, active = well fitted inhibition curve with a large enough effect; inconclusive = small, poorly fitted or top-dose-only effect, or effect the other way; inactive = flat fitted curve, though single readings scatter.
Potency is read from the fitted curve at half-maximal effect.

The nature of this assay: Nrf2 qHTS screen for inhibitors. Also: nearly all actives have a fitted effect of over 60% in size. Particulars: A549 ARE-Fluc reporter, luciferase luminescence, 18-24 h; series mostly up to 46 µM. The gist of the method:
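Cells were seeded and rested 2 h, then exposed to compounds for 18-24 h. CellTiter-Fluor was read first as a viability measure. BugLite was added 15 min before the final luminescent read of ARE-luciferase activity in A549 cells.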
Background: qHTS replaces the single test concentration by a dilution series.
As for `CCn1cc(C(=O)OCC(=O)Nc2cc(C)cc(C)c2)c(=O)c2ccc(C)nc21`, the Potency entry was “inactive”.
Still for that read-out and setting: the value for `Cc1ccc2ccc3c(c2n1)NS(=O)(=O)c1ccccc1-3` was 20.6 µM (active); that for `O=C(CNC1CCCCC1)NCC1(c2ccccc2)CCCC1` was “inactive”.
The same measure, in the same setting: the value for `O=C(CN1CCN(c2ccc(Cl)cc2)CC1)N1CCCC1` was “inactive”; that for `c1ccc(-c2nc(NCc3ccco3)c3ccccc3n2)cc1` was “inactive”.
On the same count and under the same terms, with `O=C1CC[C@@H]2CC3(C[C@@H]4CCN1[C@H]24)Nc1cc([N+](=O)[O-])ccc1NC3=NC1CCCCC1` (stereo not given in full) the entry was “inactive”; with `CN(CC(=O)Nc1ccc(Cl)cc1)CC(=O)Nc1cccc2ccccc12`, “inactive”; with `O=C(Nc1cccc(Cl)c1N1CCOCC1)c1ccc2c(c1)OCCO2`, 23.1 µM (active).
As for `CCN1CCN(c2cc(C)c3cc(NC(=O)c4cc(Cl)ccc4OC)ccc3n2)CC1`, the activity change, negative = inhibition was 12% [at 9.27 µM] (inactive).
Consider `COc1ccc(CCNc2nc(-c3ccc(F)cc3)cc(C(F)(F)F)n2)cc1OC`, for which the activity change, negative = inhibition is 8.32% [at 9.27 µM] (inactive).
Regarding `COc1cccc(-c2ccc(SCC(=O)N3CCN(c4ccccc4)CC3)nn2)c1`, the Potency is 20.6 µM (active).
The same measure, in the same setting: the value for `O=C(O)c1ccccc1C(=O)Nc1nc(-c2ccccc2)cs1` was “inactive”.
With `Cc1ccc(N=C2NC(=O)/C(=C/C=C/c3ccco3)S2)cc1C`, the Potency result is “inactive”.
Still for that read-out and setting: the value for `COc1ccccc1C1C(C#N)=C(N)Oc2c1c(-c1ccccc1)nn2-c1ccccc1` (stereo not given) was 20.6 µM (active); that for `COc1ccc(CC(=O)Nc2ccc3c(c2)CCC3)cc1S(=O)(=O)N1CCOCC1` was “inactive”.
Same read-out and setting: the value for `CCOC(=O)c1cnc(SCC(=O)NCc2ccco2)nc1N` was “inactive”; that for `CC1(C)CCc2cc(S(=O)(=O)N3CCN(c4nc(-c5cccs5)nc5ccccc45)CC3)ccc2O1` was “inactive”; that for `COC(=O)c1ccc(C2CC(=O)Nc3cc(OC)c(OC)cc32)cc1` (stereo not given) was “inactive”.
The same measure, in the same setting: the value for `Cc1cc(C(=O)NC2CC(C)(C)Cc3c2cnn3-c2ccccc2)n[nH]1` (stereo not given) was “inactive”; that for `CN(C)C(=O)c1coc2nc3ccccc3nc12` was “inactive”; that for `NC(=O)c1sc2nc3c(c(-c4ccccc4)c2c1N)CCC3` was 9.2 µM (active).
Regarding `COc1ccc(CNC(=O)C[C@H]2C[C@H](C(=O)N3CCOCC3)[C@@]3(CCC4CCCC4)c4[nH]c5ccc(Cl)cc5c4CCN3C2=O)cc1OC`, the Potency was 13 µM (active).
Regarding `COc1cc(C)cc(CN2CCC(Cc3ccccc3)CC2)c1O`, the Potency entry was “inactive”.
Same read-out and setting: with `COc1ccc(-c2csc(NC(=O)c3ccc(N4C(=O)CCC4=O)cc3)n2)cc1OC` the entry was “inactive”; with `Cc1cc(NC(=O)COC(=O)COc2ccc(Cl)cc2C)c([N+](=O)[O-])cc1C`, “inactive”.
`CCC(C)N1C(=O)S/C(=C/c2ccc(Sc3nc4ccccc4[nH]3)o2)C1=O` (stereo not given): the Potency is 0.731 µM (active).
On to `O=C(CN1CCN(C(=S)NC2CCCC2)CC1)Nc1ccc(Oc2ccccc2)cc1`, for which the Potency was 16.4 µM (active).
Same read-out and setting: the value for `Cc1ccc(-n2cnc3ncnc(-c4ccccc4)c32)cc1` was “inactive”; that for `CNC(=O)N1c2ccccc2C=Cc2ccccc21` was “inactive”; that for `O=C(CNC(=O)c1ccc(Cl)cc1Cl)OC(C(=O)Nc1cc(C(F)(F)F)ccc1Cl)c1ccccc1` (stereo not given) was “inactive”.
Regarding `C=CCN1C=C(C(=O)c2ccccc2)C(=O)CC1`, the Potency entry is “inactive”.
Still for that read-out and setting: with `COC(=O)COc1ccc(S(=O)(=O)Nc2ccc(NC(C)=O)cc2)cc1` the entry was “inactive”; with `COC(=O)Cc1c(-c2[nH]c3ccccc3c2CC(=O)OC)[nH]c2ccccc12`, “inactive”; with `O=C(/C=C/c1cccc(C(F)(F)F)c1)N1CCN(c2ccccn2)CC1`, 23.1 µM (active).
Still for that read-out and setting: with `COc1ccc(-c2cn3nc(N4CCC(C(=O)Nc5cccc(C)c5C)CC4)sc3n2)cc1` the entry was “inactive”; with `CCN1CCc2nc3sc(C(=O)Nc4ccccc4OC(F)(F)F)c(N)c3cc2C1`, “inactive”.
On the same count and under the same terms, with `Cc1nc2ccn(Cc3cccnc3)c(=O)c2cc1C(=O)N1CCN(c2ccccc2F)CC1` the entry was “inactive”; with `Cc1nc(SCC(=O)NC2CCCCC2C)c(C#N)c(C)c1C` (stereo not given), “inactive”.
As to `O=C(Nc1cccc(S(=O)(=O)N2CCCC2)c1)c1cncc(Br)c1`, the Potency entry is “inactive”.
Same read-out and setting: with `O=c1ccn(Cc2ccccc2Cl)cc1` the entry was “inactive”; with `CCc1cc2c(NC(Cc3ccccc3)C(=O)O)ncnc2s1` (stereo not given), “inactive”.
With `COc1ccc(C(=O)NCCc2ccc(S(N)(=O)=O)cc2)cc1OC`, the Potency result was “inactive”.
On to `CCOc1ccc(S(=O)(=O)c2cn(Cc3ccc(OC)cc3)c3ccc(F)cc3c2=O)cc1`, for which the Potency result is “inactive”.
Still for that read-out and setting: with `CCOC(=O)N1CCC(NC(=O)c2cnn(-c3cccc(C)c3)c2C2CCN(C(=O)OC(C)(C)C)CC2)CC1` the entry was “inactive”.
In the case of `CCCCNC(=O)CN1C(=O)NC(Cc2ccccc2)(Cc2ccccc2)C1=O`, the Potency entry is “inactive”.
The same measure, in the same setting: with `NC(=O)CC(NC(=O)Cc1ccc(Br)cc1)c1ccc(NC2CC3CCC2C3)c([N+](=O)[O-])c1` (stereo not given) the figure was 18.4 µM (active).
Same read-out and setting: with `Cc1sc(C2C(C#N)=C(N)N(c3cccc(Cl)c3)C3=C2C(=O)CCC3)cc1CN1CCOCC1` (stereo not given) the entry was “inactive”; with `O=C1/C(=C\c2ccc(O)cc2)CCC1CNc1ccc(Cl)cc1` (stereo not given), “inactive”; with `CN(Cc1cncn1C)c1ncnc2ccc(-c3ccc4c(c3)OCO4)cc12`, “inactive”.
On the same count and under the same terms, with `CCCNS(=O)(=O)c1ccc(CCC(=O)N2CCCC2)cc1` the entry was “inactive”; with `Cn1c(=O)c2c(-c3ccccc3Br)n(Cc3ccccc3)cc2n(C)c1=O`, “inactive”; with `CCN1/C(=C/C(=S)Nc2ccccc2)Sc2ccccc21`, 6.51 µM (active).
Consider `CCOC(=O)[C@H]1[C@H]2COc3ccc(Br)cc3[C@@H]2N2C(=O)CN(C)C(=O)[C@@]12C`, for which the Potency result was “inactive”.
Same read-out and setting: the value for `CCc1nn(CC(=O)N2CCN(c3cc(C)ccc3C)CC2)c(=O)c2cc3occc3n12` was “inactive”.
In the case of `Cc1ccc(CN2CCC(CNC(=O)c3cnn(-c4ccc(C)cc4)c3C3CCN(C(=O)OC(C)(C)C)CC3)CC2)cc1`, the Potency entry was “inactive”.
Still for that read-out and setting: with `Cc1cccc(NS(=O)(=O)c2ccc(C)c(C(=O)NCC(c3ccccc3)N(C)C)c2)c1` (stereo not given) the entry was “inactive”.
Still for that read-out and setting: with `COc1ccc(-c2nc(Cn3c(=O)cc(C)c4c(C)nn(-c5ccccc5)c43)c(C)o2)c(OC)c1` the entry was “inactive”; with `COc1cccc(C2C(C(=O)Nc3ccc(C)cc3C)=C(C)Nc3c(C(=O)Nc4ccccc4)cnn32)c1` (stereo not given), “inactive”; with `CCc1ccc(S(=O)(=O)c2nnn3c2nc(N2CCN(CC)CC2)c2sccc23)cc1`, “inactive”.
As for `O=C(NCCC(=O)N1O[C@@H]2C=C[C@H]1C2)OCC1c2ccccc2-c2ccccc21`, the Potency result is “inactive”.
Turning to `CCN(CC)S(=O)(=O)c1ccc(Cl)c(NC(=O)c2ccncc2)c1`, the Potency entry was “inactive”.
On the same count and under the same terms, the value for `CCc1ccc(NC(=O)CCCc2nnc3n(CCCOC)c(=O)c4sccc4n23)cc1` was “inactive”; that for `O=C(CNC(=O)c1ccccc1)OC(C(=O)Nc1cc([N+](=O)[O-])ccc1F)c1ccccc1` (stereo not given) was “inactive”.
On the same count and under the same terms, with `O=C(N/N=C/c1ccccn1)c1cccnc1` the entry was “inactive”; with `CCOC(=O)c1ccc(N2C(=O)c3n[nH]c(-c4ccco4)c3C2c2ccc(O)cc2)cc1` (stereo not given), “inactive”.
Same read-out and setting: with `CCC(=O)Nc1nc2ccccc2n1Cc1ccccc1C` the entry was “inactive”; with `CC(C)OC(=O)CN1CCN(c2ccc(Cl)cc2)CC1`, 16.4 µM (active).
For the compound `Cc1nc(N2CCOCC2)c2c(C)c(C(=O)Nc3ccc(C(F)(F)F)cc3)sc2n1`, the Potency was 9.2 µM (active).
On to `COc1ccccc1C(=O)Nc1c(C(=O)N(C)Cc2ccccc2)sc2nc(C)c(Cl)c(C)c12`, for which the Potency was 14.6 µM (active).
The same measure, in the same setting: with `O=C(CC(=O)c1cccnc1)c1ccccc1` the entry was “inactive”; with `COc1ccc(CCNC(=O)c2ccc(CS(=O)(=O)c3ccc(Br)cc3)o2)cc1OC`, 4.11 µM (active); with `CCN1C[C@@H]2[C@@H]3C(=O)N(Cc4ccccc4)C(=O)[C@@H]3[C@](Cc3ccccc3)(C(=O)OC)N2C1=NC1CCCCC1`, “inactive”.
In the case of `COc1ccccc1OCCNc1cc(N2CCOCC2)ccc1[N+](=O)[O-]`, the Potency entry was “inactive”.
On to `CCCCCn1c(CCNC(=O)c2ccc(F)cc2)nc2ccccc21`, for which the activity change, negative = inhibition was 6.85% [at 9.27 µM] (inactive).
Turning to `Cc1cc(C)n(-c2c(F)c(F)c(COC(=O)c3ccccc3)c(F)c2F)n1`, the Potency entry was “inactive”.
Still for that read-out and setting: with `O=C(CN1C(=O)COc2ccc(S(=O)(=O)N3CCCCCC3)cc21)N1CCN(c2cccc(C(F)(F)F)c2)CC1` the entry was “inactive”; with `COc1ccc(C(=O)NC2CC(C)(C)Cc3c2cnn3-c2ccccc2C)o1` (stereo not given), “inactive”.
Consider `CCOc1ccc(CNC(=O)CCc2c(C)nn(-c3ccc(N4CCCCC4)nn3)c2C)cc1`, for which the Potency result is “inactive”.
Same read-out and setting: with `COC(=O)c1cc2nc(-c3ccccc3)cc(C(F)(F)F)n2n1` the entry was “inactive”.
Same read-out and setting: with `Cc1cccc(-n2ncc(C(=O)N3CCC(C)CC3)c2C2CCN(C(=O)OC(C)(C)C)CC2)c1` the entry was “inactive”; with `N#CN1CCC(NC(=O)c2ccc(F)cc2)CC1`, “inactive”.
The same measure, in the same setting: the value for `COc1ccc(NC(=O)CN(C)CC(=O)Nc2cccc(C(F)(F)F)c2)cc1` was “inactive”; that for `O=S(=O)(c1ccc(Br)cc1)c1nc(-c2ccccc2)oc1NCc1cccnc1` was 20.6 µM (active).
On to `CC1CCN(S(=O)(=O)c2ccc3c(ccn3CCC(=O)NCc3ccc(N(C)C)cc3)c2)CC1`, for which the Potency result is “inactive”.
For `COc1ccccc1C(=O)OCc1cc(=O)n2nc(-c3cccs3)sc2n1`, the Potency entry was “inactive”.
Still for that read-out and setting: with `COc1ccc2[nH]c3c(c2c1)CCN1C(=O)C(CC(=O)NCCCN(C)C)C[C@H](C(=O)N2CCOCC2)[C@@]31CCC1CCCC1` (stereo not given in full) the entry was “inactive”; with `CCn1c(O)c(N=NC(=O)c2cccc(S(=O)(=O)N3CCCCC3)c2)c2ccccc21`, 20.6 µM (active).
Same read-out and setting: the value for `CC1CCCCN1CC(=O)N1CCCc2c1c(=O)oc1ccc(OCc3ccccc3)cc21` (stereo not given) was “inactive”.
On the same count and under the same terms, with `CC(=O)OCC1(O)CC23CCC4c5ccoc5CCC4(C)C2CCC1C3` (stereo not given) the entry was “inactive”; with `CCOc1ccc(C(=O)c2cn(Cc3ccc(F)cc3)c3ccc(F)cc3c2=O)cc1`, “inactive”.

These data come from PubChem BioAssay AID504444 (National Center for Advancing Translational Sciences (NCATS), 2011).
